In PubChem BioAssay AID624305 (National Center for Advancing Translational Sciences (NCATS), 2012):
Results filed as inconclusive are left out. A call without a number means that no potency is given here. Calls of active or inactive are those of the source. The call rests on the fitted dose curve; in most records, active means well fitted activation curve with a large enough effect; inconclusive means small, poorly fitted or top-dose-only effect; inactive means no such curve, though single readings can be large or run the other way.

Assay: qHTS assay for re-activators of p53 using a Luc reporter: Hit Validation; further: nearly all actives have a fitted effect of over 75% in size
Conditions: p53-responsive luciferase reporter cells, luminescence, H1299 line expressing heat-sensitive Ala138Val p53; series mostly up to 46.1 µM
How it was run: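 H1299 (p53-null) cells stably carrying p53-A138V and a BP100-luciferase reporter, 1000 cells/well, treated 24 h at 37 deg C. Compounds at several concentrations, 1:5 dilution; nocodazole control; luminescence read after 10 min with detection reagent.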
Potency means the concentration at half of the fitted maximal effect.

| SMILES | Potency |
| --- | --- |
| Cc1ccccc1C(=O)Nc1ccc(Br)cn1 | 3.66 µM (active) |
| CC(C)(C)c1ccc(/C=N/Nc2ccc(C(=O)O)cc2)cc1 | inactive |
| CC(Sc1nc(N)cc(=O)[nH]1)C(=O)NNC(=O)c1cccc(Cl)c1 (configuration not stated) | inactive |
| O=C(Oc1ccccc1/C=C\C(=O)c1cc2ccccc2o1)c1cccc(F)c1 | 0.206 µM (active) |
| O=[N+]([O-])c1ccc(NC(=S)NCCc2ccc(F)cc2)cc1 | inactive |
| C/C(=N/NC(=O)c1ccc2c(c1)OCO2)c1ccc(NC(=O)C(F)(F)F)cc1 | 9.2 µM (active) |
| CC1CCCN(C(=O)CN2C(=O)c3ccccc3S2(=O)=O)C1 (configuration not stated) | 23.1 µM (active) |
| CN(C)c1ccc(N=Cc2nc(-c3ccccc3)oc2OC(=O)c2cccc(Cl)c2)cc1 | 2.06 µM (active) |
| CC(=O)c1cccc(NC(=O)c2sc(Cl)nc2C)c1 | inactive |
| COc1ccc2cc(C3(C)NC(=O)N(CC(=O)Nc4c(C)n(C)n(-c5ccccc5)c4=O)C3=O)ccc2c1 (configuration not stated) | inactive |
| O=C(COc1ccc(F)cc1Cl)NC1CCCCCC1 | 7.31 µM (active) |
| NC(=O)c1ccc(-n2c(CCC(=O)O)ccc2-c2cccs2)cc1 | inactive |
| C/C(=N\NC(=O)c1cc(C)nc2ccccc12)c1ccccn1 | 16.4 µM (active) |
| Cc1ccc(C)n1-c1cccc(NC(=O)c2ccccc2)c1 | inactive |
| O=C(NC(=S)Nc1nc2ccccc2s1)c1ccco1 | 0.58 µM (active) |
| CCOC(=O)N1CCN(S(=O)(=O)c2ccc(C(=O)NNc3nc4c(C)cc(C)cc4s3)cc2)CC1 | inactive |
| COc1ccc(CCC(C)NCC(C)c2ccccc2)cc1 (configuration not stated) | inactive |
